JMJD2E inh – JMJD2E (human) inhibition. Potency, µM (top dose mostly 57.1 µM), for inactives: at the top dose activity change, negative = inhibition, hits mostly inhibitors. B2RXH2. hit rate 1.6% among 230,000. JMJD2E catalytic domain, FDH-coupled NADH fluorescence (FDH is formaldehyde dehydrogenase);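 further: 0% = wells with enzyme and -100% = buffer wells without enzyme; nearly all actives have a fitted effect of over 50% in size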
Tau fibril ThT – inhibitors of human tau fibril formation, thioflavin T binding; recombinant tau K18 P301L, heparin-induced fibrillization, ThT fluorescence; Potency, µM (titrated, usually from 57.4 µM), for inactives: top-dose activity, negative = inhibition, usual class: inhibitors; hit rate 2.1% among 270,000; AID 1460; further: nearly all actives have a fitted effect of over 55% in size
Target sequence (P10636 561-689 P618L limits assumed): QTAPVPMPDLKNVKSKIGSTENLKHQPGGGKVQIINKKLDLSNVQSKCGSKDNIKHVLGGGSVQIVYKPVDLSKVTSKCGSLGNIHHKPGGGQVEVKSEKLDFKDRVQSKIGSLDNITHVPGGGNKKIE
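Using a mix of unlabeled (15 uM) and Alexa 594-labeled (0.24 uM) tau K18 P301L, heparin-triggered fibrillization over 6 hr at 37 C was scored by ThT fluorescence.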
Tau fibril FP – inhibitors of human tau fibril formation; K18 P301L tau heparin fibrillization, Alexa594 FP, 6 h; Potency, µM (top dose mostly 57.7 µM), for inactives: top-dose activity, negative = inhibition, usual class: inhibitors; hit rate 0.39% among 280,000; AID 1468; further: nearly all actives have a fitted effect of over 55% in size
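Recombinant K18 P301L […], labeled with Alexa 594 at 0.24 uM over 15 uM unlabeled; heparin inducer 20 uM final; 37 C, 6 hr; FP endpoint.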
GoLoco inh red – inhibitors of human Gai1-RGS12 GoLoco interaction (red fluorophore) | hit rate 0.44% among 230,000 | P63096 | Potency, µM (highest dose often 61.6 µM), for the others: top-dose activity, negative = inhibition, usual class: inhibitors | Gai1:RGS12 GoLoco peptide FP, rhodamine, 10 min | AID 880; active means well fitted inhibition curve with a large enough effect, not every such curve was filed as active; inactive means no such curve, though single readings can be large or run the other way; further: nearly all actives have a fitted effect of over 30% in size
Target sequence (P63096 whole entry, looked up): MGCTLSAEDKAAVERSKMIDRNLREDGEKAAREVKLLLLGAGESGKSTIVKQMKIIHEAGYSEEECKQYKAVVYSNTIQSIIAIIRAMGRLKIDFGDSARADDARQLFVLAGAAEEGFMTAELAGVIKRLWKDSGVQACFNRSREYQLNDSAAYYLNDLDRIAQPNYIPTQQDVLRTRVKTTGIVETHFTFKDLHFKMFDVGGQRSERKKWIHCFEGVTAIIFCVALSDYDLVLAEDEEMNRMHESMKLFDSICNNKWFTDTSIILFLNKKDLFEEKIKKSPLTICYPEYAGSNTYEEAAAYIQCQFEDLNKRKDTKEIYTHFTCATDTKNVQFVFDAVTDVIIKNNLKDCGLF
Tau fluor cs – counter-screen for tau fibril formation inhibitors. tau K18 P301L Alexa594 fluorescence, heparin fibrillization. Potency, µM (highest dose often 57.7 µM), inactives show at the top dose activity change, negative = decrease. hit rate 0.93% among 280,000. AID 1463; further: nearly all actives have a fitted effect of over 55% in size
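Human tau K18 P301L (15 uM unlabeled, 0.24 uM Alexa 594-labeled) in 100 mM sodium acetate pH 7 with 20 uM heparin, 6 hr at 37 C. ThT 30 uM added, 1 hr ambient; Alexa 594 FP and total fluorescence read at 555/632 nm.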
* marks the source's active call; other numbers are inactive results; ? = inconclusive; nt = no result shown; [ ] = another dose, or the depositor's remark. Compounds with a hit are over-represented: about 3.4% of the library has one in this group of screens. Unless noted, the call rests on the fitted dose curve; in most records, active means well fitted curve in the direction sought with a large enough effect; inconclusive means small, poorly fitted or top-dose-only effect, or another doubt; inactive means no such curve, though single readings can be large; an effect the other way counts as inactive or inconclusive. Unless noted, on the % scale 0 is the no-effect control and ±100 the full control effect; potency means the concentration at half of the fitted maximal effect.

SMILES | JMJD2E inh | Tau fibril ThT | Tau fibril FP | GoLoco inh red | Tau fluor cs
Cc1ccc(-n2nnnc2C(Cl)c2nnnn2-c2ccc(C)cc2)cc1 | -1.9% | 20µM* | ? | -4.8% | -16.6%
Cc1nn2c(=O)cc(COC(=O)c3ccccc3NC(=O)C(C)C)nc2s1 | nt | ? | -2.8% | nt | -1.4%
N#C/C(=C/c1cccs1)c1nc2ccccc2[nH]1 | -28.2% | -14.5% | -4.5% | 8.9% | -4.3%
Cc1cc(C)n(-c2nnc(NCc3ccc(Cl)cc3)nn2)n1 | 3.1% | ? | 7.0% | -0.3% | -15.8%
CCOc1cccc(CC(=O)N2CCc3c([nH]c4ccccc34)C2c2ccc(SC)cc2)c1OCC (centres undefined) | nt | -8.2% | -0.6% | nt | -18.2%
O=C(Cn1c(=O)n(Cc2ccco2)c(=O)c2cccnc21)Nc1ccccc1F | nt | 1.6% | -1.6% | nt | -7.0%
Nc1nc(-c2ccc([N+](=O)[O-])cc2)c(C(=O)Nc2ccc(Cl)cc2)s1 | -8.0% | -10.5% | -9.7% | 3.8% | -15.0%
Cc1ccc(NC(=O)CN2C=NS(=O)(=O)c3ccccc32)cc1 | nt | 0.0% | -11.1% | nt | -9.5%
Cc1ccc(CS(=O)(=O)c2ncc(Cl)c(C(=O)Nc3nc4ccc(F)cc4s3)n2)cc1 | nt | 14.1µM* | -10.7% | nt | -23.9%
O=C(CCC(=O)Nc1cccc(Cl)c1)N/N=C/c1cc([N+](=O)[O-])ccc1O | 17.8µM* | ? | -2.0% | 3.6% | ?
Cn1c2c(c(=O)[nH]c1=O)C(c1ccc(O)cc1)C1=C(N2)c2ccccc2C1=O (centres undefined) | -5.3% | 22.4µM* | 3.6% | 18.3% | ?
COc1ccc(NC(=O)N2CCc3nc(-c4ccc(OC)cc4C)c4c(c3C2)CO[C@@H](c2ccccc2)C4)cc1 | 0.3%[11.4 µM] | -4.5%[11.5 µM] | 7.4%[11.6 µM] | -23.4%[14.2 µM] | -5.4%[11.6 µM]
CCOC(=O)c1c(C)[nH]c(C2=NNC(=Nc3ccccc3OC)SC2)c1C | -6.3% | 7.94µM* | -9.5% | 2.1% | ?
O=C(/C=C/c1ccc(-c2ccccc2[N+](=O)[O-])o1)c1ccco1 | -8.1% | 17.8µM* | 8.9% | 3.4% | ?
C[C@]12CC[C@H](O)CC1=CC[C@H]1[C@@H]2CC[C@@]2(C)C(N(CCO)CCO)CC[C@@H]12 (some centres undefined) | nt | nt | nt | 1.6%[14.2 µM] | nt
CC1=C(C(=O)Nc2ccccc2)C(c2ccccc2[N+](=O)[O-])NC(=O)N1 (centres undefined) | -8.8% | 25.1µM* | ? | 54.1% | ?
COc1ccc(N=C2SCC(c3ccc(C)cc3)=NN2CCO)cc1 | -16.5% | ? | 13.0% | 15.8% | ?
CCOc1ccccc1CNC(=O)c1ccc(CS(=O)Cc2cccc(Cl)c2)o1 (centres undefined) | nt | -16.2% | 14.2% | nt | -4.4%
O=C(NCC(c1ccco1)S(=O)(=O)c1cccs1)c1ccccc1 (centres undefined) | nt | -5.5% | -7.4% | nt | -6.9%
CCn1c(CN2CCCCC2)nc2cc(NC(=O)COc3ccc(C(C)(C)C)cc3)ccc21 | nt | -7.0% | -7.9% | nt | -3.2%
O=C(Nc1cccc(F)c1)c1cccnc1NCCc1ccccc1 | ? | 0.6% | 17.8µM* | -4.8% | ?
Cc1cc2c(c(=O)o1)C(c1ccc([N+](=O)[O-])o1)C(C#N)=C(N)O2 (centres undefined) | ? | 14.1µM* | ? | 7.5% | -25.2%
CC(=O)c1ccc(NS(=O)(=O)c2cc(-c3cc(C)no3)ccc2C)cc1 | nt | -8.0% | -14.2% | nt | -22.6%
CCCc1nn2c(N)c(/C=C3\C=Nc4ccccc43)c(=O)nc2s1 | -1.6% | 8.91µM* | -10.0% | 4.3% | ?
Oc1cccc(/C=N/NC(=S)Nc2cccnc2)c1O | 22.4µM* | 4.1% | 8.6% | -12.4% | 4.7%
Cc1ccc(N=C2NC(=O)/C(=C/c3cn(C)c4ccccc34)S2)cc1C | -3.6% | 3.98µM* | 15.2% | 142.8% | ?
COC(=O)/C(=C(/F)Sc1cc(C)c(O)c(C)c1)C(F)(F)F | -2.5% | ? | ? | -15.4% | 12.6µM*[quencher]
Cc1ccc(NC(=O)c2c(Nc3ccccc3C)sc(C(=O)c3ccccc3)c2N)cc1 | nt | -15.8% | 2.4% | nt | ?
O=S(=O)(Nc1ccc(S(=O)(=O)Nc2ccccc2)cc1)c1ccccc1 | 1.8% | 7.5% | -8.9% | -5.0% | -13.4%
COC(CNC(=O)c1ccc(N2CCc3ccccc32)c([N+](=O)[O-])c1)OC | -2.3% | ? | 10.7% | 7.0% | ?
